12-LOX inh: Primary qHTS assay for inhibitors of human arachidonate 12S-lipoxygenase (ALOX12): Round 2 | Polyunsaturated fatty acid lipoxygenase ALOX12 (Homo sapiens), P18054 | purified 12hLO, xylenol orange hydroperoxide absorbance | Potency, µM (top dose mostly 108 µM), without a hit: top-dose activity change, negative = inhibition, most hits filed as inhibitors | 1.1% of 580,000 active; further: on the % scale 0 is the no-effect control and ±100 the full control effect
Target sequence (P18054 whole entry, looked up): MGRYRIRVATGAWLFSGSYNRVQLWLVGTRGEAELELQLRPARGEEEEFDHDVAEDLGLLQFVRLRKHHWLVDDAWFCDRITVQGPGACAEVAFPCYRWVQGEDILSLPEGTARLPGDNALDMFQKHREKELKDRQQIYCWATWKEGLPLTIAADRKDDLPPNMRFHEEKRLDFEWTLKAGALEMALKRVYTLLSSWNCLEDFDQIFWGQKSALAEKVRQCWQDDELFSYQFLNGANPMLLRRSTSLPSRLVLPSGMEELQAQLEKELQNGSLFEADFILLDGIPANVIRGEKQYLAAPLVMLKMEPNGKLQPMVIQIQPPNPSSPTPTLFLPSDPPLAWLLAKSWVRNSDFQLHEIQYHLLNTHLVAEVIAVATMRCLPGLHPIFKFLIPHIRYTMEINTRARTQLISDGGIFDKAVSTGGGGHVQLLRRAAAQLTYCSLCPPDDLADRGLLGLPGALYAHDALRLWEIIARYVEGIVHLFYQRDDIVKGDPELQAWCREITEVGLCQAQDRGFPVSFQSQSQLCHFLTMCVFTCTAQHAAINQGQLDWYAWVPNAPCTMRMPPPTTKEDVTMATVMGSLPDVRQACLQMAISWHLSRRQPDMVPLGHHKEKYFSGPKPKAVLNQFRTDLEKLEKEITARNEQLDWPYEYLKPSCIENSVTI
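Purified human 12hLO (150 nM final) in 25 mM Hepes, 0.01% Triton X-100, pH 7.0 was preincubated 15 min at room temperature with compound. Then 40 uM arachidonic acid was added, 30 min. Hydroperoxide was read by Fe-XO absorbance ratio 573/405 nm.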
EPAC1 antagonist: qHTS for Antagonist of cAMP-regulated guanine nucleotide exchange factor 3 (EPAC1): primary screen. EPAC1 GEF assay, Rap1b-BODIPY-GDP exchange fluorescence. Potency, µM (series often up to 115 µM), without a hit: top-dose activity change, negative = inhibition, usual class: inhibitors. 0.14% of 360,000 active. AID 720709, 2013;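 further: plate controls were vehicle for no effect and positive control for full effect; nearly all actives have a fitted effect of over 50% in size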
USP1-UAF1 inh: Inhibitors of USP1/UAF1: Primary Screen; AID 743255, 2014; 0.23% of 390,000 active; recombinant USP1/UAF1, Ub-Rhodamine cleavage fluorescence; Potency, µM (series often up to 57.1 µM), for the others: at the top dose activity change, negative = inhibition, actives largely listed as inhibitors; Ubiquitin carboxyl-terminal hydrolase 1 (Homo sapiens), O94782; further: on the % scale 0 is the no-effect control and ±100 the full control effect; nearly all actives have a fitted effect of over 60% in size
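USP1/UAF1 complex (1 nM) preincubated 15 min at room temperature with compound, then Ub-Rho substrate (150 nM final) added. Kinetic fluorescence at 480/540 nm over 6 reads at 60 s intervals; 50 mM HEPES pH 7.8, 0.5 mM EDTA, 0.1 mg/ml BSA, 1 mM TCEP, 0.01% Tween-20.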
EPAC1 ag: qHTS for Agonist of cAMP-regulated guanine nucleotide exchange factor 3 (EPAC1): primary screen. Rap guanine nucleotide exchange factor 3 (Homo sapiens), O95398. EPAC1 agonist qHTS, biochemical assay; response scale: 100% = response to 6.5 mM cAMP. Potency, µM (top dose mostly 154 µM), inactives show at the top dose activation, hits mostly activators. 0.073% of 360,000 active; further: nearly all actives have a fitted effect of over 60% in size
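Nucleotide exchange by EPAC1 (100 nM) on Rap1B–BODIPY-GDP (250 nM) in the presence of 50 uM GDP is tracked fluorescently at 480/540 nm over 30 min. Signals are normalized to a 6.5 mM cAMP control.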
EPAC2 antag: qHTS for Antagonist of cAMP-regulated guanine nucleotide exchange factor 2 (EPAC2): primary screen; 0.18% of 360,000 active; EPAC2 GEF exchange of Rap1B-BODIPY-GDP, fluorescence; AID 720708, 2013; Potency, µM (top dose mostly 114 µM), for the others: at the top dose activity, negative = inhibition, most hits filed as inhibitors; further: on the % scale 0 is the no-effect control and ±100 the full control effect; nearly all actives have a fitted effect of over 45% in size
EPAC2 ag: qHTS for Agonist of cAMP-regulated guanine nucleotide exchange factor 4 (EPAC2): primary screen | Potency, µM (doses to about 154 µM), for inactives: top-dose activation, most hits filed as activators | EPAC2 activation, biochemical qHTS; response scale: 100% = 6.5 mM cAMP response | 0.079% of 360,000 active; further: nearly all actives have a fitted effect of over 50% in size
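Guanine nucleotide exchange by EPAC2 is measured as reduced fluorescence of BODIPY-GDP once it is released from 250 nM Rap1B. Plates are read kinetically for 30 min at room temperature; results are scaled to 6.5 mM cAMP.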
Active calls of the source: *; i = inactive; ? = inconclusive; . = not tested or not shown; ! = repeats disagree; [ ] = dose if it differs, or a comment. Hits are enriched below; roughly 1.3% of the tested compounds scored in any of these assays. The call rests on the fitted dose curve; in most records, active means well fitted curve in the direction sought with a large enough effect; inconclusive means small, poorly fitted or top-dose-only effect, or another doubt; inactive means no such curve, though single readings can be large; an effect the other way counts as inactive or inconclusive. Potency means the concentration at half of the fitted maximal effect.

SMILES	12-LOX inh	EPAC1 antagonist	USP1-UAF1 inh	EPAC1 ag	EPAC2 antag	EPAC2 ag
CCCCNC(=O)Cn1nc(Cc2ccncc2)c2ccccc2c1=O	4.4%	7.5%	-17.3%	8.5%	3.8%	9.0%
CCN(CC)S(=O)(=O)NC(C)Cc1cccs1 (centres undefined)	-14.5%	.	.	.	.	.
CC(=O)c1cn(CC(=O)N2CCCCCC2)c2ccccc12	63.7%	.	.	.	.	.
C#CCOCCOCCOCCNc1nc(N2CCN(C(=O)[C@H]([C@@H](C)CC)n3cc(CCCN=C(N)N)nn3)CC2)nc(N2CCN(C(=O)[C@H]([C@@H](C)CC)n3cc(CCC(=O)O)nn3)CC2)n1	10µM*	9.7%	-26.8%	-6.2%	12.1%	0.7%
CCCCOc1cccc(C(=O)NC(=S)Nc2ccc(Cl)c(C(=O)O)c2)c1	5.62µM*	5.3%	-22.3%	-8.9%	-6.0%	7.5%
Cc1ccc(N=C2NC(=O)/C(=C/C=C/c3ccco3)S2)cc1	31.6µM*	56.2µM*	-17.8%	-11.6%	19.9%	-2.7%
COC(=O)c1ccc(C2CC(=O)Nc3sc(C(=O)Nc4cccc(C(F)(F)F)c4)c(C)c32)cc1 (centres undefined)	-0.8%	.	.	.	.	.
Cc1ccc(/C=C2/C(=O)ON=C2c2ccccc2)o1	10µM*	?	-0.6%	-9.8%	2.3%	4.3%
Fc1ccc(COc2ccc(Cl)cc2)cc1	15.6%	.	.	.	.	.
CC1=C(O)C(=O)OC1C (centres undefined)	-1.8%[176 µM]	.	.	.	.	.
CCOc1cc(/C=C2\C(=O)ON=C2c2ccccc2)cc(Br)c1O	22.4µM*	?	-24.3%	-16.2%	1.5%	-3.4%
CCOC(=O)N1CCN(CC(=O)Nc2cc(OCC)ccc2OCC)CC1	1.58µM*	4.8%	-16.9%	-10.2%	8.8%	2.7%
COc1ccc(O)c(/C=N/NC(=S)NCCc2ccccc2)c1	?	-6.4%	-22.7%	4.6%	2.5%	18.0%
C/C(=N/NC(=O)C1CC1)c1ccc(Cl)c(Cl)c1Cl	41.7%	.	.	.	.	.
COc1ccc(-c2c3c(=O)n(C)c(=O)n(C)c3c3n2-c2ccccc2NC3c2ccccc2OC)cc1 (centres undefined)	15.5%	.	-0.2%	.	.	.
NC1CCc2nn(CC(=O)NCc3ccc4c(c3)OCO4)c(=O)n2CC1 (centres undefined)	50.1µM*	.	.	.	.	.
O=C(NNc1ccccc1C(F)(F)F)c1sccc1Br	39.8µM*	-6.1%	-9.2%	11.9%	-6.2%	11.3%
Cc1ccc(O)c(N=Cc2cc(Cc3ccccc3)cc([N+](=O)[O-])c2O)c1	?	?	25.1µM*	16.6%	?	12.7%
Cc1ccc(C(=O)OCC(=O)Nc2sc3c(c2C#N)CCCC3)cc1NC(=O)c1ccco1	35.5µM*	-14.5%	-14.9%	3.6%	-0.6%	5.1%
COCCOc1ccc2c(n1)CCN(C(=O)c1ccc(C(C)C)cc1)C2	53.8%	.	.	.	.	.
C/C(=C\C(=O)c1ccc(Br)cc1)NCc1ccc2c(c1)OCO2	20.1%	10.6%	-7.1%	15.8%	0.8%	0.5%
C/C(=N\NC(=O)c1cc(O)ccc1O)c1cccc(NC(=O)c2ccc(Cl)cc2)c1	?	50.1µM*	-11.9%	7.5%	-3.1%	19.2%
CC1CCCCC1NC(=S)Nc1ccc(SC(F)F)cc1 (centres undefined)	31.6µM*	-18.2%	-24.3%	5.7%	-7.1%	14.9%
CC(=O)Oc1ccccc1C(=O)Nc1ccc2c(c1)CN(CCc1ccc(F)cc1)C(=O)C(C)O2 (centres undefined)	-6.5%	.	.	.	.	.
COC(=O)\C(=C/C=C/C=C/N(C)C)C(C)=O	19.1%	.	.	.	.	.
COCCCNc1c2c3c(cccc3[nH]c1=O)C(=O)c1ccccc1-2	?	i	4.47µM*	100µM*	i	100µM*
